According to PubChem BioAssay:
Potency and affinity values are given separately. Values without a mark were called inactive. No rule for the calls is given here.

assay: A2780 ovarian cancer cell cytotoxicity, dose response, cytotoxicity control, plate reader, dry powder samples (AID 743046); conditions: series mostly up to 35 µM; activity change, negative = cytotoxicity: at the top concentration;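 also: 0% = neutral control wells and -100% = cytotoxic reference compound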

Going from `C[C@@H]1CCCCO[C@H](CN(C)S(=O)(=O)c2ccc(F)cc2)[C@H](C)CN([C@@H](C)CO)C(=O)c2cc(NS(=O)(=O)c3ccc(Cl)cc3)ccc2O1` to `COc1ccc(S(=O)(=O)N(C)C[C@@H]2OCCCC[C@H](C)Oc3ccc(NS(=O)(=O)c4ccccc4)cc3C(=O)N([C@H](C)CO)C[C@H]2C)cc1`, the “activity change, negative = cytotoxicity” value falls from -7.35% to -23.2%.

First: COc1ccccc1C#Cc1ccc2c(c1)O[C@@H](CN(C)Cc1ccncc1)[C@H](C)CN([C@H](C)CO)S2(=O)=O
Second: COc1ccccc1C#Cc1ccc2c(c1)O[C@@H](CN(C)Cc1ccncc1)[C@H](C)CN([C@@H](C)CO)S2(=O)=O
The “activity change, negative = cytotoxicity” value of the first is lower: -13.8% for the first, 100% for the second.

Going from `C[C@H](CO)N1C[C@H](C)[C@@H](CN(C)S(=O)(=O)c2ccc(-c3ccccc3)cc2)OCc2cn(nn2)CCCC1=O` to `C[C@H]1CN([C@@H](C)CO)C(=O)Cc2cc(NC(=O)NC3CCCCC3)ccc2O[C@@H]1CN(C)Cc1ccc(-c2ccccc2)cc1`, the “activity change, negative = cytotoxicity” value falls from 38.9% to 26%.

Compared with `C[C@@H]1CCCCO[C@H](CN(C)C(=O)Nc2cccc3ccccc23)[C@H](C)CN([C@@H](C)CO)C(=O)c2cc(NS(=O)(=O)c3ccc(Cl)cc3)ccc2O1`, `C[C@H]1CCCCO[C@H](CN(C)C(=O)Nc2cccc3ccccc23)[C@@H](C)CN([C@@H](C)CO)C(=O)c2cc(NS(=O)(=O)c3ccc(Cl)cc3)ccc2O1` is higher in “activity change, negative = cytotoxicity” value: -28.4% for the first, 33.3% for the second.

Compared with `C[C@@H]1CN([C@H](C)CO)C(=O)c2cc(NC(=O)Nc3ccccc3)ccc2O[C@@H](C)CCCCO[C@H]1CN(C)Cc1ccc(C(F)(F)F)cc1`, `C[C@@H]1CN([C@H](C)CO)C(=O)c2cc(NC(=O)Nc3ccc(F)cc3)ccc2O[C@@H](C)CCCCO[C@H]1CN(C)Cc1ccc(C(F)(F)F)cc1` is higher in “activity change, negative = cytotoxicity” value: -8.99% for the first, 15.6% for the second.

Compared with `C[C@@H]1CN([C@H](C)CO)C(=O)c2cc(NS(=O)(=O)c3ccc(F)cc3)ccc2O[C@@H](C)CCCCO[C@@H]1CN(C)Cc1ccccc1`, `COc1ccc(S(=O)(=O)Nc2ccc3c(c2)C(=O)N([C@@H](C)CO)C[C@H](C)[C@@H](CN(C)C(=O)Nc2ccc(F)cc2)OCCCC[C@H](C)O3)cc1` is lower in “activity change, negative = cytotoxicity” value: 18.3% for the first, 3.1% for the second.

Compared with `C[C@@H]1CN([C@@H](C)CO)C(=O)Cc2cc(NC(=O)CCCCCC(=O)Nc3ccccc3N)ccc2O[C@@H]1CN(C)Cc1ccc(C(F)(F)F)cc1`, `C[C@@H]1CCCCO[C@H](CN(C)Cc2ccc(C(F)(F)F)cc2)[C@@H](C)CN([C@@H](C)CO)C(=O)c2cc(NC(=O)Cc3ccccc3)ccc2O1` is lower in “activity change, negative = cytotoxicity” value: 8.22% for the first, 4.75% for the second.

Going from `O=C(Nc1cccc(F)c1)N1CCCCN2[C@H](CO)[C@@H](c3ccc(C#Cc4ccccc4)cc3)[C@H]2C1` to `Cc1cccc(-c2ccc(C3[C@@H]4CN(C(=O)Nc5ccc(C(F)(F)F)cc5)C[C@H]3N4)cc2)c1` (stereo partly specified), the “activity change, negative = cytotoxicity” value rises from -111% to -25.3%.

Compared with `C[C@@H]1CCCCO[C@H](CN(C)Cc2ccc(Cl)c(Cl)c2)[C@@H](C)CN([C@@H](C)CO)C(=O)c2cc(NC(=O)Nc3ccccc3)ccc2O1`, `C[C@@H]1CN([C@H](C)CO)C(=O)c2cc(NC(=O)Nc3ccc(F)cc3)ccc2O[C@@H](C)CCCCO[C@@H]1CN(C)Cc1ccc(C(F)(F)F)cc1` is lower in “activity change, negative = cytotoxicity” value: 169% for the first, -22.8% for the second.

Going from `C[C@H](CO)N1C[C@H](C)[C@@H](CN(C)C(=O)c2ccc3c(c2)OCO3)Oc2cc(C#Cc3ccccc3F)ccc2S1(=O)=O` to `CCCC#Cc1ccc([C@@H]2[C@@H](C#N)N(C(=O)C3CCCCC3)[C@H]2CO)cc1`, the “activity change, negative = cytotoxicity” value falls from 93.6% to 24.3%.

Compared with `COc1cccc(-c2ccc3c(c2)[C@H]2[C@H](CCN2S(=O)(=O)c2ccccc2F)[C@@H](CO)N3)c1`, `O=C(Nc1ccc(F)cc1)N1CC(=O)N2[C@@H](CO)[C@H](c3ccc(-c4ccc(F)cc4)cc3)[C@@H]2C1` is lower in “activity change, negative = cytotoxicity” value: 10.4% [at 16 µM] for the first, 7.68% [at 16 µM] for the second.

With `COc1ccc(CN(C)C[C@H]2OCCCC[C@H](C)Oc3ccc(NC(=O)Nc4ccc(C(F)(F)F)cc4)cc3C(=O)N([C@H](C)CO)C[C@H]2C)cc1` the “activity change, negative = cytotoxicity” value was 16.9% [at 16 µM].

With `C[C@@H]1CCCCO[C@@H](CN(C)Cc2ccc(Cl)c(Cl)c2)[C@@H](C)CN([C@@H](C)CO)C(=O)c2cc(NC(=O)Nc3ccccc3)ccc2O1` the “activity change, negative = cytotoxicity” value was 11.8% [at 30 µM].

assay: cytotoxicity in OVCAR8 ovarian cancer cells, dose response, PAX8 project, cell-based, plate reader, dry powder samples (AID 743197); conditions: series mostly up to 35 µM; activity change, negative = cytotoxicity: at the top concentration

Compared with `C[C@@H]1CCCCO[C@H](CN(C)S(=O)(=O)c2ccc(F)cc2)[C@H](C)CN([C@@H](C)CO)C(=O)c2cc(NS(=O)(=O)c3ccc(Cl)cc3)ccc2O1`, `COc1ccc(S(=O)(=O)Nc2ccc3c(c2)C(=O)N([C@@H](C)CO)C[C@H](C)[C@@H](CN(C)C(=O)Nc2ccc(F)cc2)OCCCC[C@H](C)O3)cc1` is lower in “activity change, negative = cytotoxicity” value: 1.02% for the first, -15.1% for the second.

Going from `C[C@H](CO)N1C[C@H](C)[C@@H](CN(C)S(=O)(=O)c2ccc(-c3ccccc3)cc2)OCc2cn(nn2)CCCC1=O` to `C[C@H]1CN([C@@H](C)CO)C(=O)Cc2cc(NC(=O)NC3CCCCC3)ccc2O[C@@H]1CN(C)Cc1ccc(-c2ccccc2)cc1`, the “activity change, negative = cytotoxicity” value rises from -18.7% to -0.664%.

Compared with `C[C@@H]1CN([C@H](C)CO)C(=O)c2cc(NC(=O)Nc3ccccc3)ccc2O[C@@H](C)CCCCO[C@H]1CN(C)Cc1ccc(C(F)(F)F)cc1`, `C[C@@H]1CN([C@H](C)CO)C(=O)c2cc(NC(=O)Nc3ccc(F)cc3)ccc2O[C@@H](C)CCCCO[C@H]1CN(C)Cc1ccc(C(F)(F)F)cc1` is higher in “activity change, negative = cytotoxicity” value: -32.4% for the first, -4.06% for the second.

First: O=C(Nc1cccc(F)c1)N1CCCCN2[C@H](CO)[C@@H](c3ccc(C#Cc4ccccc4)cc3)[C@H]2C1
Second: C[C@@H]1CCCCO[C@H](CN(C)Cc2ccc(C(F)(F)F)cc2)[C@@H](C)CN([C@@H](C)CO)C(=O)c2cc(NC(=O)Cc3ccccc3)ccc2O1
The “activity change, negative = cytotoxicity” value of the first is lower: -113% for the first, -30.7% for the second.

First: C[C@@H]1CCCCO[C@H](CN(C)Cc2ccc(Cl)c(Cl)c2)[C@@H](C)CN([C@@H](C)CO)C(=O)c2cc(NC(=O)Nc3ccccc3)ccc2O1
Second: C[C@@H]1CN([C@@H](C)CO)S(=O)(=O)c2ccc(C#Cc3ccncc3)cc2O[C@H]1CN(C)C(=O)Nc1ccc2c(c1)OCO2
The “activity change, negative = cytotoxicity” value of the first is lower: 3.62% for the first, 7.75% for the second.

In the case of `C[C@@H]1CCCCO[C@@H](CN(C)Cc2ccc(Cl)c(Cl)c2)[C@@H](C)CN([C@@H](C)CO)C(=O)c2cc(NC(=O)Nc3ccccc3)ccc2O1`, the “activity change, negative = cytotoxicity” value is reported as -4.45% [at 30 µM].

For `C[C@H](CO)N1C[C@H](C)[C@@H](CN(C)C(=O)c2ccc3c(c2)OCO3)Oc2cc(C#Cc3ccccc3F)ccc2S1(=O)=O`, the “activity change, negative = cytotoxicity” value was 40.3% [at 16 µM].
